Results reported in PubChem BioAssay (NCI).
Compounds without any hit were thinned out: in the full panel of roughly 83,000, 20% have a hit.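 In brief: 96-well plates, 48 h treatment, single concentration, percent growth endpoint.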 A number with no mark means an inactive call. Activity calls are given as the source filed them. Rule for the calls: active = growth percent below 10; inactive = the rest.

Columns and labels:
Experiment in all cases: NCI-60 one-dose screen, 48 h (100 = growth as untreated, 0 = no growth, -100 = all killed)
Settings in all cases: 10 µM unless noted
NCI-H23 lung = system: NCI-H23 lung
NCI-H226 lung = system: NCI-H226 lung
HOP-62 NSCLC = system: HOP-62 NSCLC
NCI-H460 lung = system: NCI-H460 lung
HOP-92 NSCLC = system: HOP-92 NSCLC
NCI-H522 lung = system: NCI-H522 lung
A549/ATCC NSCLC = system: A549/ATCC NSCLC
COLO 205 colon = system: COLO 205 colon
786-0 renal = system: 786-0 renal

SMILES | growth (NCI-H23 lung) | growth (NCI-H226 lung) | growth (HOP-62 NSCLC) | growth (NCI-H460 lung) | growth (HOP-92 NSCLC) | growth (NCI-H522 lung) | growth (A549/ATCC NSCLC) | growth (COLO 205 colon) | growth (786-0 renal)
S=c1[nH]nc(-c2cc3ccc2CCc2ccc(cc2)CC3)n1C1CC1 | 97.8% | 108% | 104% | 103% | 96.1% | 89.6% | 108% | 113% | –
ClC(Cl)c1nc(-c2cccnc2)n2nc(-c3ccccc3)cc2n1 | -39.3% (active) | 66.2% | 5.17% (active) | -32.5% (active) | -0.78% (active) | -20.3% (active) | -16.8% (active) | -52.6% (active) | 82.3%
CCOC(=O)CN1/C(=N/c2sc3c(c2C(=O)OCC)CCN(C(=O)OCC)C3)SC(=O)/C1=C\C(=O)OC | 95.8% | 92.2% | 92.4% | 99.9% | 74.5% | 76.4% | 90.4% | 101% | –
Cc1cc(C)n(-c2nnc3n2N=C(c2ccc(-c4ccccc4)cc2)CS3)n1 | 75.7% | 68.4% | 54.7% | 45.1% | -2.12% (active) | 29.2% | 31.5% | 39.8% | 59.9%
C=C[C@@H]1C[C@H](O)Cc2cc(F)ccc2N1 | 97.4% | 87% | 88% | 98% | 56.2% | 92.9% | 98% | 107% | 100%
COc1ccc(C(=O)NC(=O)Nc2cc3c(cc2F)/C(=C/c2[nH]c(C)c(CCC(=O)O)c2C)C(=O)N3)c(F)c1 | 41.3% | 53.3% | 25.8% | 28.6% | -0.4% (active) | 48.6% | 13.5% | 67.4% | 39%
